Assay results reported in PubChem BioAssay (NCATS).
Several values for one entry are separate records, joined by “and”; a condition that tells them apart may be missing. Identical values can stand only once. Inconclusive results are not listed. Where a call stands in place of a potency, no number is given. Activity calls are given as the source filed them. The call rests on the fitted dose curve; in most records, active means well fitted curve in the direction sought with a large enough effect; inconclusive means small, poorly fitted or top-dose-only effect, or another doubt; inactive means no such curve, though single readings can be large; an effect the other way counts as inactive or inconclusive.

Experiments:
[1] = molecular target: Voltage-gated inwardly rectifying potassium channel KCNH2 (Homo sapiens) (UniProt Q12809); assay: qHTS Assay for Small Molecule Inhibitors of the Human hERG Channel Activity (AID 588834);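 further: lower thallium flux fluorescence means stronger hERG block; nearly all actives have a fitted effect of over 50% in size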; further: potency means the concentration at half of the fitted maximal effect
Sequence of Voltage-gated inwardly rectifying potassium channel KCNH2 (Homo sapiens) (Q12809 whole entry, looked up): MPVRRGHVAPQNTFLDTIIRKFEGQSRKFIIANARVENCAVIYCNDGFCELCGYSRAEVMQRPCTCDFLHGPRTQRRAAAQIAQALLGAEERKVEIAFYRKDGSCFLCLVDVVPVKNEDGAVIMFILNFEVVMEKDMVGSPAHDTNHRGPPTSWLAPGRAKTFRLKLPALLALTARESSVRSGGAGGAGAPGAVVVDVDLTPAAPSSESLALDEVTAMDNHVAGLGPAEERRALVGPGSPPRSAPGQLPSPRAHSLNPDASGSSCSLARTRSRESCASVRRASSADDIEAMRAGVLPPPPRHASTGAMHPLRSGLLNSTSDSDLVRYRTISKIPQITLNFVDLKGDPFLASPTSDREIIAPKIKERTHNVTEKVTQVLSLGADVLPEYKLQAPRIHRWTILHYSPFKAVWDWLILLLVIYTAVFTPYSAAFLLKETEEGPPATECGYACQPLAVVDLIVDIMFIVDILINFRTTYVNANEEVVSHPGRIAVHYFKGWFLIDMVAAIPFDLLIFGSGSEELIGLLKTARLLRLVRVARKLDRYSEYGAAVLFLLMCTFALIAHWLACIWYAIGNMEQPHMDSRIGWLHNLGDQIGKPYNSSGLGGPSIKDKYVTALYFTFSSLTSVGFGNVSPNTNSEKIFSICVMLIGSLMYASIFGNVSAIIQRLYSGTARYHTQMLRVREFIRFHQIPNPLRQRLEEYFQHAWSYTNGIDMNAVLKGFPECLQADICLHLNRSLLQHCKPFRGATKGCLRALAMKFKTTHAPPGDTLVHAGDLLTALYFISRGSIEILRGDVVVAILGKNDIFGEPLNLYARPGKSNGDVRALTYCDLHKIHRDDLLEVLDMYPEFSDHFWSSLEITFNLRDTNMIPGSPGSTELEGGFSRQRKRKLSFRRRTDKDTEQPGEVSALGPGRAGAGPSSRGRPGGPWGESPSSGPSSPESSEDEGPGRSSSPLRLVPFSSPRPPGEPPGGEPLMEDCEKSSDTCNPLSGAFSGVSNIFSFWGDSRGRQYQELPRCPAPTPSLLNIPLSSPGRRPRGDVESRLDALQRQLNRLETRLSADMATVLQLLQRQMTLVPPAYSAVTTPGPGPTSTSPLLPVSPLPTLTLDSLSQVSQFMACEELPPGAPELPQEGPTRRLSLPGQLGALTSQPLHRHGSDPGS
In short: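 hERG-BacMam U2OS, 2000 cells/well; 0.7X FluxOR loading 1 hr RT dark; cpd ~10 min 37 °C; stim buffer; FDSS fluorescence 2 min @ 1 s; AC50 Hill fit.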

[2] = S16 Schwann cell PMP22 intronic element firefly luciferase assay (AID 624032); further: nearly all actives have a fitted effect of over 30% in size; further: potency means the concentration at half of the fitted maximal effect
In short: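 Rat S16 Schwann cells stably carrying firefly luciferase driven by a PMP22 intronic element, in 10% FBS, treated 24 h at 37 C. ONE-Glo luminescence normalized to PTC124 control and DMSO (0%); curves classed by r2, magnitude and activity.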

[3] = molecular target: Glutaminase kidney isoform, mitochondrial (Homo sapiens) (UniProt O94925); assay: qHTS for Inhibitors of Glutaminase (GLS): LOPAC Validation (AID 624146);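 further: glutamate product detected by oxidase and peroxidase coupled Amplex red fluorescence gain; series mostly up to about 46 µM; nearly all actives have a fitted effect of over 60% in size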
Sequence of Glutaminase kidney isoform, mitochondrial (Homo sapiens) (O94925 whole entry, looked up, canonical isoform): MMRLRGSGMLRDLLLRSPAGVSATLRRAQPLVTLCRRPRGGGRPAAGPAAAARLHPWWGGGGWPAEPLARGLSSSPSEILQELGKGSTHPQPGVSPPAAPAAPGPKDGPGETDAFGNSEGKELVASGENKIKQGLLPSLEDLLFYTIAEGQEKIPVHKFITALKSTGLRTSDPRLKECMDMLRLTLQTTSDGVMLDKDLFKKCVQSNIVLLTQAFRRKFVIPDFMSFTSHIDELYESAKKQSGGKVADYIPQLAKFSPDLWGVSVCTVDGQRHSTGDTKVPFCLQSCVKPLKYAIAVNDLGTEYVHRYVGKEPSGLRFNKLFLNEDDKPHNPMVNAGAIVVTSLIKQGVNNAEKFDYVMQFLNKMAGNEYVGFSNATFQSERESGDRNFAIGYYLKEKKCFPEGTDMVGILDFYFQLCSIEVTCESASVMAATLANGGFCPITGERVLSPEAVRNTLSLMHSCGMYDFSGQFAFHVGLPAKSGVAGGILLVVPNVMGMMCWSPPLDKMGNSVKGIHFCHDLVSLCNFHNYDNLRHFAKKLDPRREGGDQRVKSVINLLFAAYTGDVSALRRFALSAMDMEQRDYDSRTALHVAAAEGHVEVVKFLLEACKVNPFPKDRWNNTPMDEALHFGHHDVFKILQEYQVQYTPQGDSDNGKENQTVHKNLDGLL
In short: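 Assay buffer: 45 mM KH2PO4 pH 8.2, 0.02% Tween-20. hKGA acts on L-glutamine (1 mM solution added); product glutamate is reported by an oxidase/peroxidase Amplex Red coupling, with fluorescence taken at baseline and 30 min.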

[4] = qHTS of Trypanosoma Brucei Inhibitors: LOPAC Validation (AID 624147)
In short: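 Luminescent Kinase-Glo Plus end-point after 45 min room-temperature reaction of T. brucei pyruvate kinase started with 130 uM ADP (final). Buffer TEA 50 mM pH 7.2 with KCl, MgCl2, BSA, Tween-20; titration-based qHTS with fitted concentration-effect curves.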

[5] = molecular target: Glucagon-like peptide 1 receptor (Homo sapiens) (UniProt P43220); assay: qHTS of GLP-1 Receptor Agonists: LOPAC Validation (AID 624148);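 further: higher luminescence signal means agonism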
Sequence of Glucagon-like peptide 1 receptor (Homo sapiens) (P43220 whole entry, looked up): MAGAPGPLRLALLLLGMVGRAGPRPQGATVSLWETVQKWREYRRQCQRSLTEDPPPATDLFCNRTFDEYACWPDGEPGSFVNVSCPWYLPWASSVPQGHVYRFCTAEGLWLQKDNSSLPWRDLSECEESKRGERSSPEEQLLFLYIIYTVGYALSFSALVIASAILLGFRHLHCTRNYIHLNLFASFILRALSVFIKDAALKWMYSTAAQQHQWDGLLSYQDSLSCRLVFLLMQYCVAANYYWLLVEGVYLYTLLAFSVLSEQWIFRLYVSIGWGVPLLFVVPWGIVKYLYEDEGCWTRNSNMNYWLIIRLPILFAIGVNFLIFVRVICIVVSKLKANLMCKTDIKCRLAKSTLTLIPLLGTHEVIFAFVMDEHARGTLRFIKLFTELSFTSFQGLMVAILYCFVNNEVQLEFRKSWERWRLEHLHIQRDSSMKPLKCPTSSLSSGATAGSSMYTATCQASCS
In short: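 HEK293 cells stably co-expressing GLP-1R and a cAMP-responsive luciferase reporter, plated 12 hours before compound, then incubated 4-6 hr at 37 deg C. Luminescence read 12 min after detection reagent.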

[6] = S16 Schwann cell viability assay (CellTiter-Glo assay) (AID 624031);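 further: cellular ATP luminescence as a viability measure; series mostly up to about 58 µM; nearly all actives have a fitted effect of over 70% in size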
In short: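 Native S16 rat Schwann cells, 500-750 cells/well in DMEM with 10% FBS, dosed with compound after overnight culture and incubated 24h at 37 degree Celsius/5% CO2. Viability by CellTiter-Glo luminescence; % activity normalized to no-cell wells and DMSO-treated cells.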

[7] = molecular target: Luciferin 4-monooxygenase (Photinus pyralis) (UniProt P08659); assay: Biochemical firefly luciferase enzyme assay for NPC (AID 624030);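 further: purified P. pyralis luciferase at 10 nM with luciferin and ATP substrate; series mostly up to about 59 µM; nearly all actives have a fitted effect of over 70% in size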
Sequence of Luciferin 4-monooxygenase (Photinus pyralis) (P08659 whole entry, looked up): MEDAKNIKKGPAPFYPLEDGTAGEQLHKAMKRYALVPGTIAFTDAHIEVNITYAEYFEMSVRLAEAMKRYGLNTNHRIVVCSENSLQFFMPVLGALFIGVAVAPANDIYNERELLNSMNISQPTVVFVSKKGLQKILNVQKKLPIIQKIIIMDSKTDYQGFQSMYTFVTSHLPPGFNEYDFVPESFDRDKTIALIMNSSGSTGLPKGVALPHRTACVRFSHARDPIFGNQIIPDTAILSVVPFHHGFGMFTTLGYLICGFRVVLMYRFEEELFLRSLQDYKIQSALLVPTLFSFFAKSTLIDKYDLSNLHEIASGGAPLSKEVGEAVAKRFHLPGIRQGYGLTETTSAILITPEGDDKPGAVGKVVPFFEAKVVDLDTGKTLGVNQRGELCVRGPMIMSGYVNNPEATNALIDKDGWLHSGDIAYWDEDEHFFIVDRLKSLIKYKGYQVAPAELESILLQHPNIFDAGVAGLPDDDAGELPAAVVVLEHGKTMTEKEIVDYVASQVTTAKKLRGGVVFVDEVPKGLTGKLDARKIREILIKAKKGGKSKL
In short: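 Purified P. pyralis luciferase at 10 nM in 50 mM Tris Acetate (final), luminescence read within 5 minutes of enzyme addition to compounds. Activity normalised to PTC124 versus DMSO; concentration-response curves classed by r2, magnitude and activity.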

Cc1cc2c(C(C)C)c(O)c(O)c(C=O)c2c(O)c1-c1c(C)cc2c(C(C)C)c(O)c(O)c(C=O)c2c1O
Potency [1]: inactive | Potency [2]: inactive | outcome [3]: inactive | outcome [4]: inactive | outcome [5]: inactive

NCCCC(N)(C(=O)O)C(F)F (stereo not given)
Potency [6]: inactive | Potency [2]: inactive | outcome [3]: inactive | outcome [4]: inactive | outcome [5]: inactive

CCOC(=O)N1CCC(=C2c3ccc(Cl)cc3CCc3cccnc32)CC1
Potency [7]: inactive | Potency [6]: inactive | outcome [4]: inactive | outcome [5]: inactive

NNCCc1ccccc1
Potency [1]: inactive | Potency [6]: inactive | Potency [2]: inactive | outcome [4]: inactive | outcome [5]: inactive

Cc1cnc(NC(=O)C2=C(O)c3ccccc3S(=O)(=O)N2C)s1
Potency [1]: inactive | outcome [3]: inactive | outcome [4]: inactive

N=c1nc(N2CCCCC2)cc(N)n1O
Potency [1]: inactive | Potency [6]: inactive | Potency [2]: inactive | outcome [3]: inactive | outcome [4]: inactive | outcome [5]: inactive

CC(C)(C)NCC(O)c1ccc(O)c(CO)c1 (stereo not given)
Potency [1]: inactive | Potency [6]: inactive | outcome [3]: inactive | outcome [4]: inactive

Nc1ncnc2nc(-c3ccc(N4CCOCC4)nc3)cc(-c3cccc(Br)c3)c12
outcome [3]: inactive | outcome [4]: inactive

O=C1CCc2cc(OCCCCc3nnnn3C3CCCCC3)ccc2N1
Potency [1]: inactive | Potency [6]: inactive | outcome [3]: inactive | outcome [4]: inactive | outcome [5]: inactive

CCOC(=O)C1=C[C@]2(CC)CCCN3CCc4c(n1c1ccccc41)[C@@H]32
Potency [1]: 141 nM (active) and 31.6 nM (active) | Potency [2]: inactive | outcome [3]: inactive | outcome [4]: inactive | outcome [5]: inactive

c1ccc([C@H]2CN3CCSC3=N2)cc1
Potency [1]: inactive | outcome [3]: inactive | outcome [4]: inactive | outcome [5]: inactive

O=C(O)COCCN1CCN(C(c2ccccc2)c2ccc(Cl)cc2)CC1 (stereo not given)
outcome [3]: inactive | outcome [4]: inactive | outcome [5]: inactive

CCC(C)N(C)C(=O)c1cc2ccccc2c(-c2ccccc2Cl)n1 (stereo not given)
Potency [1]: inactive | outcome [3]: inactive | outcome [4]: inactive | outcome [5]: inactive

CCN(CC)CCCC(C)Nc1ccnc2cc(Cl)ccc12 (stereo not given)
outcome [3]: inactive | outcome [4]: inactive | outcome [5]: inactive

Cc1ccc(N(CC2=NCCN2)c2cccc(O)c2)cc1
Potency [6]: inactive | Potency [2]: inactive | outcome [4]: inactive | outcome [5]: inactive

OC(CCN1CCCCC1)(c1ccccc1)C1CC2C=CC1C2 (stereo not given)
outcome [3]: inactive | outcome [4]: inactive | outcome [5]: inactive

O=C(Nc1nc2ccccc2n1CCN1CCOCC1)c1cccc([N+](=O)[O-])c1
outcome [3]: inactive | outcome [4]: inactive | outcome [5]: inactive

C#Cc1cccc(Nc2ncnc3cc(OCCOC)c(OCCOC)cc23)c1
Potency [1]: inactive | Potency [2]: inactive

Nc1nc2c(ncn2COCCO)c(=O)[nH]1
Potency [6]: inactive | Potency [2]: inactive | outcome [3]: inactive | outcome [4]: inactive | outcome [5]: inactive

C1COC(NC(C2CC2)C2CC2)=N1
Potency [1]: inactive | outcome [3]: inactive | outcome [4]: inactive | outcome [5]: inactive

Clc1ccc(Nc2nnc(Cc3ccncc3)c3ccccc23)cc1
Potency [2]: 20.3 µM (active)

Nc1nc2ccc(OC(F)(F)F)cc2s1
Potency [6]: inactive | Potency [2]: inactive | outcome [3]: inactive | outcome [4]: inactive | outcome [5]: inactive

CC(C)C[C@H](NC(=O)[C@@H](O)[C@H](N)Cc1ccccc1)C(=O)O
Potency [6]: inactive | Potency [2]: inactive | outcome [3]: inactive | outcome [4]: inactive | outcome [5]: inactive

CCn1cc(C(=O)O)c(=O)c2cc(F)c(N3CCNC(C)C3)c(F)c21 (stereo not given)
outcome [3]: inactive | outcome [4]: inactive | outcome [5]: inactive

O=c1n(CCCN2CCN(c3cccc(Cl)c3)CC2)nc2ccccn12
Potency [6]: inactive | Potency [2]: inactive | outcome [3]: inactive | outcome [4]: inactive | outcome [5]: inactive

CCCc1nn(C)c2c(=O)[nH]c(-c3cc(S(=O)(=O)N4CCN(C)CC4)ccc3OCC)nc12
Potency [6]: inactive
